Rv3671c inh – Rv3671c (M. tuberculosis) protease inhibition; inhibition, % at 5.96 µM; AID 2606; 320,000 tested, 0.048% active; in the data active = inhibition above about 38%;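 also: extracellular domain of Rv3671c used as enzyme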
Target sequence (P9WHR9 whole entry, looked up, the tested form may be a part): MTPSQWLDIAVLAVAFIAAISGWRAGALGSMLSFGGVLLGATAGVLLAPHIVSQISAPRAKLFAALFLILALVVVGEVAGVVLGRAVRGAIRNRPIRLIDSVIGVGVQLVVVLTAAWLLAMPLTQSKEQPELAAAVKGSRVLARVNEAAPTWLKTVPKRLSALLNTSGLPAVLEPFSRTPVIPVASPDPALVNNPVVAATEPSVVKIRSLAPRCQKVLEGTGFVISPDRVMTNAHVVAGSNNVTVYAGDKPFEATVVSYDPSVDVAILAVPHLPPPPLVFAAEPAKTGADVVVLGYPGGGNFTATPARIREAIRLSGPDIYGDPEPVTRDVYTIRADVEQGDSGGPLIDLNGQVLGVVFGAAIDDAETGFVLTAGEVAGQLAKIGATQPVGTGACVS
FBA Mtb inh – inhibits M. tuberculosis FBA enzyme | P9WQA3 | purified M. tuberculosis FBA, fluorescence read-out | inhibition, % at 1 µM | 360,000 tested, 2.3% active | AID 588726; in the data active = inhibition above about 27%
UGM FP inh – inhibitors of M. tuberculosis UDP-galactopyranose mutase; purified UGM, fluorescence polarization probe displacement; inhibition, % at 10 µM; P9WIQ1; 320,000 tested, 0.06% active; in the data active = inhibition above about 10%, passing the limit was not always enough; inconclusive = no clear call, values can overlap the other calls
RecA splice inh – Mtb RecA intein splicing inhibition; AID 2221; cell-free RecA intein splicing, fluorescence; 290,000 tested, 0.75% active; inhibition, % (no concentration beside the values); in the data active = inhibition above about 30%; inconclusive = no clear call, values can overlap the other calls
GDH-TPI counter – counter-screen for M. tuberculosis FBA inhibitors: GDH-TPI coupled enzymes; GDH-TPI coupled enzyme counterscreen, NADH absorbance; inhibition, % at 4.8 µM; 360,000 tested, 1.2% active; AID 588335; in the data active = inhibition above about 30%
Mtb bLac sens – beta-lactam sensitization of Mtb H37Rv. 330,000 tested, 0.27% active. M. tuberculosis H37Rv growth with meropenem, percent inhibition. inhibition, % at 25 µM; call rule not given here;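 also: growth measured after seven days incubation then overnight dye step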
Hits are given with their value; i = inactive; ? = inconclusive; nt = not tested or not shown; + = active, no number. Most compounds without a hit are left out; they make up all but 4% or so of the library.

SMILES | Rv3671c inh | FBA Mtb inh | UGM FP inh | RecA splice inh | GDH-TPI counter | Mtb bLac sens
Cc1cc(NCCCOC(C)C)n2c(nc3ccccc32)c1C#N | i | 190 | i | i | i | i
CCCCNC(=S)N(CCCO)Cc1cc2cc3c(cc2[nH]c1=O)OCO3 | nt | i | nt | nt | i | nt
COc1ccc(CCC(=O)Nc2ccc(Cl)c(S(=O)(=O)N3CCCC3)c2)cc1 | i | i | i | i | i | i
C/C(=N/N=C(/C)c1cccs1)c1cccs1 | i | i | i | i | i | i
NC(=O)c1ccccc1OCc1cccc2ccccc12 | i | i | i | i | i | i
O=C(CNc1n[nH]c(=O)[nH]c1=O)N/N=C/c1ccccc1 | i | nt | i | i | nt | i
Cc1nc(N/N=C/c2cccc(F)c2)cc(N2CCOCC2)n1 | i | i | i | nt | i | i
C[C@H](O)CNC(=O)c1[nH]cnc1C(=O)N[C@@H](C)c1ccccc1 | nt | i | nt | nt | i | nt
COc1ccc(/C=C/C(=O)Nc2cc(S(=O)(=O)N3CCOCC3)ccc2OC)cc1 | i | i | i | nt | 31 | i
C=C(C)CSc1nc2nc(C)c(Br)cc2[nH]1 | i | i | i | i | 36.4 | i
O=C(Cc1cccs1)Nc1cc(SCCO)cc([N+](=O)[O-])c1 | i | i | 11 | i | i | i
O=C(NC(CO)(CO)CO)c1coc(=O)c(Br)c1 | i | i | i | i | 44.4 | i
N=c1c(C(=O)NCc2ccc(F)cc2)cc2c(=O)n3ccccc3nc2n1CC1CCCO1 (stereo not drawn) | i | + | i | i | i | i
CCN1C(=O)S/C(=C/c2ccsc2)C1=O | i | i | i | i | 39 | i
c1ccc(SCc2cn(C[C@H]3CC[C@@H]([C@@H]4CC[C@H](Cn5cc(CSc6ccccc6)nn5)O4)O3)nn2)cc1 | i | i | i | i | i | i
C=CCNc1sc(C(=O)C(C)(C)C)c(N)c1C#N | i | i | i | i | 40 | i
N=c1c(C(=O)NCc2ccco2)cc2c(=O)n3ccccc3nc2n1CC1CCCO1 (stereo not drawn) | i | + | i | i | i | i
CN1OC[C@@H]2CN(C(=S)NCCc3ccccc3)[C@H](c3ccc(-n4ccnc4)cc3)C[C@@H]21 | nt | i | nt | nt | nt | nt
CCN(CC(=O)Nc1ccc(NC(C)=O)cc1)C(=O)c1ccc(N(C)S(=O)(=O)c2ccc(C)cc2)cc1 | nt | i | nt | nt | i | nt
CC(=O)COc1ccc2c3c(c(=O)oc2c1C)CCCCC3 | i | 115.2 | i | i | i | i
O=C(Nc1nc2cc3c(cc2s1)OCCO3)c1ccco1 | i | i | i | i | 35 | ?
CC1CCN(CCCNC(=O)c2cc3c(s2)-c2ccccc2OC3)CC1 | i | + | i | i | i | i
CCN1CC=C2C(C#N)=C(N)C(C#N)(C#N)C(c3cc(Cl)ccc3Cl)C2C1 (stereo not drawn) | i | 33 | i | i | i | i
CCOC(=O)c1c(C)[nH]c(C(=O)N/N=C\c2ccccc2O)c1C | i | i | i | i | i | i
C=CCOC(=O)c1cc(-c2ccc(/C=C3\C(=O)NC(=O)C(C#N)=C3C)o2)ccc1Cl | nt | i | nt | nt | 34 | nt
SMILES | Rv3671c inh | FBA Mtb inh | UGM FP inh | RecA splice inh | GDH-TPI counter | Mtb bLac sens
Cc1ccc(NC(=O)CN2C(=O)N/C(=C\c3ccco3)C2=O)cc1 | i | i | i | nt | 34.1 | i
Nc1ccc2c(C(F)(F)F)cc(=O)oc2c1 | i | 63 | i | i | i | i
O=c1[nH]c2ccc(Cl)cc2c(-c2ccccc2)c1SC(=S)N1CCOCC1 | i | i | i | i | i | i
Cc1cc(C)c(NC(=O)Cn2c(=O)c3cccn3c3ccccc32)c(C)c1 | i | i | i | i | i | i
CCOCCC(=O)Nc1ccc2c(c1)c(=O)n(C)n2CC=C(C)C | nt | + | nt | nt | i | nt
COc1ccccc1N1CCN(C(=O)CSc2ncccc2-c2nc3ccccc3[nH]2)CC1 | i | 27.1 | i | i | i | i
CC(=O)c1cccc(CN2CCC(CO)(CCCc3ccccc3)CC2)c1 | i | 139.0 | i | i | i | i
CCOC(=O)NN1C(=O)c2ccccc2NC1c1cccnc1 (stereo not drawn) | i | i | i | i | i | i
CC(Oc1ccc2c(c1)oc(=O)c1ccccc12)C(=O)NCC1CCC(C(=O)O)CC1 (stereo not drawn) | i | 129.3 | i | i | i | i
COc1ccc(-c2c(NC(C)=O)n(C)c3ccccc3c2=O)cc1 | i | i | i | i | 36 | i
CCOC(=O)C(CC(=O)Nc1nc(C(C)=O)c(C)s1)C(C)c1ccccc1 (stereo not drawn) | i | i | i | i | i | i
COc1ccc(/C=N/N2CCN(c3ccc(Cl)cc3)CC2)cc1O | i | i | i | i | i | i
Cc1c(CCC(=O)N2CCC(C(=O)NCCCCCC(=O)O)CC2)c(=O)oc2cc3oc4c(c3cc12)CCCC4 | i | i | i | i | i | i
CCCOc1ccc(N)cc1N | i | i | i | 30 | i | i
CC(C)C(=O)Nc1ccc2nn(-c3ccccc3)nc2c1 | i | + | i | i | i | i
OCC[C@@H]1C[C@H](O)[C@@H](O)[C@]2(OCCc3cc(C(F)(F)F)ccc32)O1 | nt | i | nt | nt | i | nt
Cc1noc(/C=C/N(C)C)c1S(=O)(=O)N1CCCC(C(=O)NCc2ccc(F)cc2)C1 (stereo not drawn) | i | nt | i | i | nt | i
NC1CCN(c2c(F)cc3c(=O)c(C(=O)O)cn(C4CC4)c3c2Cl)C1 (stereo not drawn) | i | i | i | i | 34 | i
Cc1noc(C)c1C(=O)Nc1nccs1 | i | i | i | i | i | i
COc1ccccc1-c1cc2c(c3c1ccn3C)C1CCC2C1 (stereo not drawn) | nt | i | nt | nt | nt | nt
O=C(c1cccn2c(=O)c3ccccc3nc12)N1CCC2(CC1)OCCO2 | i | i | i | i | i | i
O=C(N/N=C/c1ccc([N+](=O)[O-])cc1)c1ccc2nc[nH]c2c1 | i | i | i | i | 37.4 | i
Cc1ccc2nc(-c3ccc(NC(=O)CSCC(=O)O)cc3)sc2c1 | i | 199.3 | i | i | 49.4 | i
CCC(C)NC(=O)c1cc2cc3ccc(OC)cc3nc2s1 (stereo not drawn) | i | 109.7 | i | i | i | i
CCOC(=O)C1CCN(C(=O)c2cc(COc3ccc(OC)c4ccccc34)on2)CC1 | i | i | i | i | i | i
Cc1ccc(-c2nc(C#N)c(NCC3CCCO3)o2)cc1 (stereo not drawn) | i | 179.7 | i | i | i | i
COc1ccc(Cn2cnc3c4cc(F)ccc4n(C)c3c2=O)cc1 | i | i | i | i | i | i
COc1cc(-c2cnc3c(NC=O)cc(-c4cccc(C(=O)NCCN(C)C)c4)cn23)cc(OC)c1OC | nt | i | nt | nt | i | nt
CCOc1cc(/C=N/NC(=O)C(=O)NC2CC2)cc(Br)c1O | i | i | i | i | 32.7 | i
Cc1cccn2c(=O)c3cc(C(=O)N4CCCC(C)C4)sc3nc12 (stereo not drawn) | i | i | i | i | i | i
